# Measurements taken from the supplement of paper PMC4466140.
# B1: unnamed (peptide)
# chain: NQARKPFLLPATELS
# B2: unnamed (peptide)
# chain: SRQAIPPPVPNRPGG
# Target: AgAbp1
# Assay: SPOT peptide array binding signal intensity (averaged, normalized) (arbitrary units (background-subtracted, floor 0; scale differs between SH3 domains)); higher = stronger binding of the SH3 domain to the peptide
# Summary of the method: (§1)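 Peptides were synthetic 15-mers on cellulose membranes, with every cysteine replaced by serine. They were incubated overnight at 4°C with GST-SH3 domains from four yeast species at 10 μg/ml in TBS-based blocking buffer. Binding signal, the replicate-averaged normalized and background-subtracted spot intensity, is in arbitrary units that differ between domains.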
row,Binder,SPOT peptide array binding signal intensity
1,B1,≤ 0
2,B2,≤ 0

# Target: AgBbc1
# Assay: as above
# Summary of the method: as §1
row,Binder,SPOT peptide array binding signal intensity
1,B1,≤ 0
2,B2,1960

# Target: AgBem1-D1
# Assay: as above
# Summary of the method: as §1
row,Binder,SPOT peptide array binding signal intensity
1,B1,23.5
2,B2,0.5

# Target: AgBzz1-D1
# Assay: as above
# Summary of the method: as §1
row,Binder,SPOT peptide array binding signal intensity
1,B1,19
2,B2,280

# Target: AgBzz1-D2
# Assay: as above
# Summary of the method: as §1
row,Binder,SPOT peptide array binding signal intensity
1,B1,16.5
2,B2,15

# Target: AgCyk3
# Assay: as above
# Summary of the method: as §1
row,Binder,SPOT peptide array binding signal intensity
1,B1,≤ 0
2,B2,≤ 0

# Target: AgFus1
# Assay: as above
# Summary of the method: as §1
row,Binder,SPOT peptide array binding signal intensity
1,B1,≤ 0
2,B2,≤ 0

# Target: AgHof1
# Assay: as above
# Summary of the method: as §1
row,Binder,SPOT peptide array binding signal intensity
1,B1,11.8
2,B2,39.2

# Target: AgHse1
# Assay: as above
# Summary of the method: as §1
row,Binder,SPOT peptide array binding signal intensity
1,B1,454
2,B2,40

# Target: AgLsb1
# Assay: as above
# Summary of the method: as §1
row,Binder,SPOT peptide array binding signal intensity
1,B1,295
2,B2,1770

# Target: AgLsb4
# Assay: as above
# Summary of the method: as §1
row,Binder,SPOT peptide array binding signal intensity
1,B1,≤ 0
2,B2,1590

# Target: AgMyo5
# Assay: as above
# Summary of the method: as §1
row,Binder,SPOT peptide array binding signal intensity
1,B1,2
2,B2,74.5

# Target: AgNbp2
# Assay: as above
# Summary of the method: as §1
row,Binder,SPOT peptide array binding signal intensity
1,B1,5
2,B2,106

# Target: AgRvs167
# Assay: as above
# Summary of the method: as §1
row,Binder,SPOT peptide array binding signal intensity
1,B1,≤ 0
2,B2,362

# Target: AgSho1
# Assay: as above
# Summary of the method: as §1
row,Binder,SPOT peptide array binding signal intensity
1,B1,≤ 0
2,B2,≤ 0

# Target: AgSla1-D1-D2
# Assay: as above
# Summary of the method: as §1
row,Binder,SPOT peptide array binding signal intensity
1,B1,3
2,B2,≤ 0

# Target: AgSla1-D3
# Assay: as above
# Summary of the method: as §1
row,Binder,SPOT peptide array binding signal intensity
1,B1,0.5
2,B2,3.5

# Target: CaAbp1-D1
# Assay: as above
# Summary of the method: as §1
row,Binder,SPOT peptide array binding signal intensity
1,B1,225
2,B2,156

# Target: CaAbp1-D2
# Assay: as above
# Summary of the method: as §1
row,Binder,SPOT peptide array binding signal intensity
1,B1,17
2,B2,8.5

# Target: CaBbc1
# Assay: as above
# Summary of the method: as §1
row,Binder,SPOT peptide array binding signal intensity
1,B1,≤ 0
2,B2,3020

# Target: CaBem1-D1
# Assay: as above
# Summary of the method: as §1
row,Binder,SPOT peptide array binding signal intensity
1,B1,≤ 0
2,B2,30

# Target: CaBzz1-D1
# Assay: as above
# Summary of the method: as §1
row,Binder,SPOT peptide array binding signal intensity
1,B1,≤ 0
2,B2,2510

# Target: CaBzz1-D2
# Assay: as above
# Summary of the method: as §1
row,Binder,SPOT peptide array binding signal intensity
1,B1,≤ 0
2,B2,346

# Target: CaCyk3
# Assay: as above
# Summary of the method: as §1
row,Binder,SPOT peptide array binding signal intensity
1,B1,1
2,B2,359

# Target: CaFus1
# Assay: as above
# Summary of the method: as §1
row,Binder,SPOT peptide array binding signal intensity
1,B1,228
2,B2,23

# Target: CaHof1
# Assay: as above
# Summary of the method: as §1
row,Binder,SPOT peptide array binding signal intensity
1,B1,≤ 0
2,B2,1

# Target: CaHse1
# Assay: as above
# Summary of the method: as §1
row,Binder,SPOT peptide array binding signal intensity
1,B1,4.75
2,B2,101

# Target: CaLsb1
# Assay: as above
# Summary of the method: as §1
row,Binder,SPOT peptide array binding signal intensity
1,B1,0.5
2,B2,3.75

# Target: CaLsb4
# Assay: as above
# Summary of the method: as §1
row,Binder,SPOT peptide array binding signal intensity
1,B1,≤ 0
2,B2,2960

# Target: CaMyo5
# Assay: as above
# Summary of the method: as §1
row,Binder,SPOT peptide array binding signal intensity
1,B1,3.75
2,B2,2

# Target: CaNbp2
# Assay: as above
# Summary of the method: as §1
row,Binder,SPOT peptide array binding signal intensity
1,B2,50.5

# Target: CaRvs167
# Assay: as above
# Summary of the method: as §1
row,Binder,SPOT peptide array binding signal intensity
1,B2,1340

# Target: CaRvs167-3
# Assay: as above
# Summary of the method: as §1
row,Binder,SPOT peptide array binding signal intensity
1,B2,≤ 0

# Target: CaSho1
# Assay: as above
# Summary of the method: as §1
row,Binder,SPOT peptide array binding signal intensity
1,B2,8

# Target: CaSla1-D1-D2
# Assay: as above
# Summary of the method: as §1
row,Binder,SPOT peptide array binding signal intensity
1,B2,201

# Target: CaSla1-D3
# Assay: as above
# Summary of the method: as §1
row,Binder,SPOT peptide array binding signal intensity
1,B2,0.75

# Target: ScAbp1
# Assay: as above
# Summary of the method: as §1
row,Binder,SPOT peptide array binding signal intensity
1,B2,16

# Target: ScBbc1
# Assay: as above
# Summary of the method: as §1
row,Binder,SPOT peptide array binding signal intensity
1,B2,802

# Target: ScBem1-D1
# Assay: as above
# Summary of the method: as §1
row,Binder,SPOT peptide array binding signal intensity
1,B2,≤ 0

# Target: ScBzz1-D1
# Assay: as above
# Summary of the method: as §1
row,Binder,SPOT peptide array binding signal intensity
1,B2,23

# Target: ScBzz1-D2
# Assay: as above
# Summary of the method: as §1
row,Binder,SPOT peptide array binding signal intensity
1,B2,6

# Target: ScCyk3
# Assay: as above
# Summary of the method: as §1
row,Binder,SPOT peptide array binding signal intensity
1,B2,1

# Target: ScFus1
# Assay: as above
# Summary of the method: as §1
row,Binder,SPOT peptide array binding signal intensity
1,B2,≤ 0

# Target: ScHof1
# Assay: as above
# Summary of the method: as §1
row,Binder,SPOT peptide array binding signal intensity
1,B2,10

# Target: ScHse1
# Assay: as above
# Summary of the method: as §1
row,Binder,SPOT peptide array binding signal intensity
1,B2,≤ 0

# Target: ScLsb1
# Assay: as above
# Summary of the method: as §1
row,Binder,SPOT peptide array binding signal intensity
1,B2,1620

# Target: ScLsb2
# Assay: as above
# Summary of the method: as §1
row,Binder,SPOT peptide array binding signal intensity
1,B2,1320

# Target: ScLsb3
# Assay: as above
# Summary of the method: as §1
row,Binder,SPOT peptide array binding signal intensity
1,B2,3290

# Target: ScLsb4
# Assay: as above
# Summary of the method: as §1
row,Binder,SPOT peptide array binding signal intensity
1,B2,2540

# Target: ScMyo3
# Assay: as above
# Summary of the method: as §1
row,Binder,SPOT peptide array binding signal intensity
1,B2,371

# Target: ScMyo5
# Assay: as above
# Summary of the method: as §1
row,Binder,SPOT peptide array binding signal intensity
1,B2,220

# Target: ScNbp2
# Assay: as above
# Summary of the method: as §1
row,Binder,SPOT peptide array binding signal intensity
1,B2,304

# Target: ScPex13
# Assay: as above
# Summary of the method: as §1
row,Binder,SPOT peptide array binding signal intensity
1,B2,1830

# Target: ScRvs167
# Assay: as above
# Summary of the method: as §1
row,Binder,SPOT peptide array binding signal intensity
1,B2,1980

# Target: ScSho1
# Assay: as above
# Summary of the method: as §1
row,Binder,SPOT peptide array binding signal intensity
1,B2,32

# Target: ScSla1-D1-D2
# Assay: as above
# Summary of the method: as §1
row,Binder,SPOT peptide array binding signal intensity
1,B2,695

# Target: ScSla1-D3
# Assay: as above
# Summary of the method: as §1
row,Binder,SPOT peptide array binding signal intensity
1,B2,9.5

# Target: SpAbp1-D1
# Assay: as above
# Summary of the method: as §1
row,Binder,SPOT peptide array binding signal intensity
1,B2,17

# Target: SpBbc1
# Assay: as above
# Summary of the method: as §1
row,Binder,SPOT peptide array binding signal intensity
1,B2,723

# Target: SpBzz1-D1
# Assay: as above
# Summary of the method: as §1
row,Binder,SPOT peptide array binding signal intensity
1,B2,760

# Target: SpBzz1-D2
# Assay: as above
# Summary of the method: as §1
row,Binder,SPOT peptide array binding signal intensity
1,B2,59.5

# Target: SpCyk3
# Assay: as above
# Summary of the method: as §1
row,Binder,SPOT peptide array binding signal intensity
1,B2,3

# Target: SpHof1
# Assay: as above
# Summary of the method: as §1
row,Binder,SPOT peptide array binding signal intensity
1,B2,≤ 0

# Target: SpHof1-2
# Assay: as above
# Summary of the method: as §1
row,Binder,SPOT peptide array binding signal intensity
1,B2,≤ 0

# Target: SpHof1-3
# Assay: as above
# Summary of the method: as §1
row,Binder,SPOT peptide array binding signal intensity
1,B2,126

# Target: SpHse1
# Assay: as above
# Summary of the method: as §1
row,Binder,SPOT peptide array binding signal intensity
1,B2,≤ 0

# Target: SpLsb1
# Assay: as above
# Summary of the method: as §1
row,Binder,SPOT peptide array binding signal intensity
1,B2,1260

# Target: SpLsb4
# Assay: as above
# Summary of the method: as §1
row,Binder,SPOT peptide array binding signal intensity
1,B2,4790

# Target: SpMyo1
# Assay: as above
# Summary of the method: as §1
row,Binder,SPOT peptide array binding signal intensity
1,B2,120

# Target: SpNbp2
# Assay: as above
# Summary of the method: as §1
row,Binder,SPOT peptide array binding signal intensity
1,B2,≤ 0

# Target: SpPex13
# Assay: as above
# Summary of the method: as §1
row,Binder,SPOT peptide array binding signal intensity
1,B2,≤ 0

# Target: SpRvs167
# Assay: as above
# Summary of the method: as §1
row,Binder,SPOT peptide array binding signal intensity
1,B2,2220

# Target: SpSla1-D1-D2
# Assay: as above
# Summary of the method: as §1
row,Binder,SPOT peptide array binding signal intensity
1,B2,5

# Target: SpSla1-D3
# Assay: as above
# Summary of the method: as §1
row,Binder,SPOT peptide array binding signal intensity
1,B2,≤ 0
